In the library only some 18% were active in any assay of this set; here they are far more common.
TDP1 inh – blocks human tyrosyl-DNA phosphodiesterase 1. hit rate 0.28% among 350,000. recombinant TDP1, AlphaScreen DNA substrate cleavage. Q9NUW8. Potency, µM (titrated, usually from 130 µM), for inactives: top-dose activity change, negative = inhibition, actives largely listed as inhibitors. AID 485290; also: potency is read from the fitted curve at half-maximal effect; % is scaled to controls: 0 for no effect and ±100 for the full control effect; nearly all actives have a fitted effect of over 40% in size
Target sequence (Q9NUW8 whole entry, looked up): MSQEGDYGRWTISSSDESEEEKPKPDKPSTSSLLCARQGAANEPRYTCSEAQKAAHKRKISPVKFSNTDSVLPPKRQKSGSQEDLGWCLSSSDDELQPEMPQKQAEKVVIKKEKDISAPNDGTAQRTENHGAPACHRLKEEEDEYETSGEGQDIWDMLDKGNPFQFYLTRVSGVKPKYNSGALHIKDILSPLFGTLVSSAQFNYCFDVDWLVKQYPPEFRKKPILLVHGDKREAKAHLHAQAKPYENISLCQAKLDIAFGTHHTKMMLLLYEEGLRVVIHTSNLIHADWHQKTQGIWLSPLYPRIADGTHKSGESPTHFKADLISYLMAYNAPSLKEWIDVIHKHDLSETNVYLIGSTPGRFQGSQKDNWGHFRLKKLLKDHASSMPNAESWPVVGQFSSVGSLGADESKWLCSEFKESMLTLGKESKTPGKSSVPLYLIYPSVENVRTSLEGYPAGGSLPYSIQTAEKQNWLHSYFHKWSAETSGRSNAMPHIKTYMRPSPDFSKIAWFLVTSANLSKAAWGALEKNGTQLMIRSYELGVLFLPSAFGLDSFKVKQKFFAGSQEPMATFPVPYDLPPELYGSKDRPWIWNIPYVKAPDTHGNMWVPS
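Recombinant human Tdp1 (E. coli-expressed, 1 nM final) preincubated with compounds 15 min at room temperature, then 5'-biotin/3'-phosphotyrosine-FITC DNA substrate (15 nM final) added for 5 min. AlphaScreen beads (10 ug/ml final) added 10 min; cleavage lowers signal.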
TGFb SMAD3 inh – blocks TGF-b signaling. hit rate 1.2% among 410,000. Potency, µM (series often up to 46.1 µM), inactives show at the top dose activity, negative = inhibition, hits mostly inhibitors. HepG2 CAGA-GFP TGF-b/SMAD3 reporter, GFP fluorescence, 18 h; TGF-beta stimulated, 500 pg/mL final. AID 588855; also: potency is read from the fitted curve at half-maximal effect; % is scaled to controls: 0 for no effect and ±100 for the full control effect; nearly all actives have a fitted effect of over 65% in size
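HEPG2 CAGA-GFP, 1000 cells/well; 2 h settle, 37 C; cpd via pin tool; TGF-b 500 pg/mL final; 18 h, 37 C; GFP imaging ex488/em500-530; %Activity normalised to -TGF-b and +DMSO controls; CRC fit, curve class.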
IL-1B inflam inh – inhibitors of inflammasome signaling (IL-1 beta secretion); THP-1 LPS/ATP IL-1B secretion, AlphaLISA, 16 h; stronger effect = lower value; activity change, % at 57.5 µM; hit rate 4.7% among 360,000; in the data active = activity change below about -50%; inconclusive = mostly about -30% to -49%; also: % is scaled to controls: 0 for no effect and ±100 for the full control effect
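THP-1 cells pretreated 1 hr with compounds (up to 57.5 uM final), then stimulated with LPS (250 ng/mL final) plus ATP (1.25 mM final); secreted IL-1B measured by AlphaLISA after 16 hr, decreased signal indicating inhibition.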
DT40 TDP1 CPT – growth inhibition of DT40 Tdp1-/-;hTDP1 cells with camptothecin (screen for TDP1 inhibitors). chicken DT40 Tdp1-/-;hTDP1 cells + 20 nM CPT, ATP luminescence, 48 h. Potency, µM (doses to about 46.2 µM), for the others: top-dose activity change, negative = growth inhibition, most hits filed as inhibitors. hit rate 12% among 420,000; also: potency is read from the fitted curve at half-maximal effect; % is scaled to controls: 0 for no effect and ±100 for the full control effect; nearly all actives have a fitted effect of over 55% in size
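Chicken DT40 Tdp1-/- cells complemented with human TDP1, 400 cells/well, exposed to compounds plus 20 nM camptothecin for at least 48 h at 37 C; viability read as ATP content by CellTiter-Glo luminescence.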
TDP1 cell noCPT – qHTS for Inhibitors of human tyrosyl-DNA phosphodiesterase 1 (TDP1): qHTS in cells in absence of CPT; DT40 Tdp1-/- hTDP1 cells, no CPT, ATP luminescence, 48 h; Potency, µM (highest dose often 46.2 µM), for inactives: at the top dose activity change, negative = growth inhibition, actives largely listed as inhibitors; hit rate 15% among 420,000; also: potency is read from the fitted curve at half-maximal effect; % is scaled to controls: 0 for no effect and ±100 for the full control effect; nearly all actives have a fitted effect of over 55% in size
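Growth of hTDP1-complemented DT40 Tdp1-knockout cells is measured by ATP luminescence after at least 48 hr compound exposure at 37 °C, with DMSO substituting for the 20 nM CPT used in the parallel screen.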
HepG2 tox – kills HepG2 cells in TGF-b inhibitor counter-screen. HepG2 CAGA-GFP viability, ATP luminescence, 18 h. Potency, µM (doses to about 46.1 µM), inactives show top-dose activity change, negative = cytotoxicity, actives largely listed as cytotoxic. hit rate 0.76% among 410,000; also: potency is read from the fitted curve at half-maximal effect
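HepG2 CAGA-GFP cells (1000/well, DMEM with 1% FBS) received compound, then TGF-beta at 500 pg/mL final, and were incubated 18 hours at 37 degrees C. Viability was read by CellTiter-Glo luminescence. Media-only wells were set as complete cell-killing and DMSO as no toxicity.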
An asterisk follows results filed as active; ? = inconclusive; . = no result given; [ ] = remark or other dose. Unless noted, calls follow the shape of the dose curve; as a rule, active = well fitted curve in the direction sought with a large enough effect; inconclusive = small, poorly fitted or top-dose-only effect, or another doubt; inactive = no such curve, though single readings can be large; an effect the other way counts as inactive or inconclusive.

SMILES | TDP1 inh | TGFb SMAD3 inh | IL-1B inflam inh | DT40 TDP1 CPT | TDP1 cell noCPT | HepG2 tox
Cc1ccc(N2CC(NC(=O)CCCc3ccccc3)CC2=O)cc1 (centres undefined) | -3% | -12% | . | -29% | -5% | -14%
COc1ccc(-c2cc(C(F)(F)F)nc(NCCc3ccccc3)n2)cc1 | -15% | ? | . | 23µM* | 26µM* | -2%
CCSc1nc2sc3c(c2c(=O)n1-c1ccccc1)CCN(C(C)C)C3 | . | 0% | -27 | 10µM* | 21µM* | 0%
CC(C)C(NC(=O)C1(NC(=O)OCc2ccccc2)CCCC1)C(=O)O (centres undefined) | . | 2% | -9 | 6% | -10% | 1%
O=C(Nc1ccccc1OC(F)F)c1cccc(S(=O)(=O)N2CCCC2)c1 | 1% | -2% | 10 | ? | ? | 12%
Cc1ccc(NC(=O)CN(C)S(=O)(=O)c2ccc(Br)s2)cc1F | -4% | ? | -62* | 2% | ? | -5%
Nc1cccc(-c2nc3ccccc3[nH]2)c1 | 4% | -6% | 2 | ? | ? | -18%
Cc1ccccc1C(=O)N1CCC(C(=O)N2CCN(S(=O)(=O)c3ccccc3F)CC2)CC1 | 4% | 23% | -4 | ? | -25% | -6%
COc1ccc(CCC(C)NC2CCCCCCC2)cc1 (centres undefined) | . | 38% | -73* | ? | ? | -10%
Cc1ccc(NC(=S)NNC(=O)c2ccc(N3CCOCC3)c([N+](=O)[O-])c2)cc1C | 11% | -3% | -26 | -15% | -28% | 1%
Cc1ccc(NC(=O)[C@@H]2CCCN2S(=O)(=O)c2ccc(Cl)cc2)cc1 | 0% | -26% | 4 | 21µM* | ? | -14%
CCCCCCC(=O)Nc1nc(C)c(-c2csc(Nc3cc(Cl)ccc3C)n2)s1 | 1% | 1% | -7 | -26% | ? | -21%
CC(=O)NC(C)(c1ccccc1)c1nc(-c2ccc(N(C)C)cc2)cs1 (centres undefined) | . | 1% | -3 | 16µM* | 23µM* | -4%
Cc1ccnc(N2C3CCC2CC(O)(c2ccccc2)C3)n1 (centres undefined) | 5% | 5% | 13 | 10% | 4% | 6%
CCNc1ncc2ncc(=O)n(Cc3ccc(F)cc3)c2n1 | . | . | . | 18µM* | ? | .
O=C(c1ccccc1)c1ccc(OCC(O)CNC2CCCc3ccccc32)cc1 (centres undefined) | -3% | -5% | 17 | 16µM* | ? | 1%
O=C(c1cccc(N2C(=O)C3C4C=CC(C4)C3C2=O)c1)N1CCN(c2ccccc2Cl)CC1 (centres undefined) | 9% | ? | -19 | ? | 21µM* | -43%
CC(C)c1ccc(NC(=S)NCc2ccc3c(c2)OCO3)cc1 | 5% | ? | ? | -28% | ? | -28%
COc1ccc(-c2cc(CNC(=O)CCl)on2)cc1 | 3% | -5% | -92* | ? | ? | 3%
COc1ccccc1N1CCN(c2ccc(-c3nc(-c4ccccc4C)no3)cc2[N+](=O)[O-])CC1 | 9% | -30% | . | 0% | 10% | -1%
Cc1nc2c(c(SCC(=O)Nc3ccccc3C(F)(F)F)n1)CCC2 | -5% | -12% | . | ? | 21µM* | -14%
O=C(Nc1cc(Cl)ccc1O)c1cc(-c2ccc3c(c2)OCO3)on1 | -1% | -3% | . | -5% | 2% | -22%
COc1cccc(CNC(=O)c2[nH]c3cc(C)ccc3c2Sc2ccccc2)c1 | 11% | -13% | . | ? | 15µM* | 2%
COc1ccc(-c2c(C#Cc3ccsc3)c3cc(-c4ccc5c(c4)OCCO5)ccc3n2C)cc1 | 0% | -23% | 6 | -23% | -7% | -1%
COc1cccc(CC2(CO)CCN(C(=O)NC3CCCCC3)CC2)c1 | -4% | 3% | 18 | 23µM* | -28% | -11%
SMILES | TDP1 inh | TGFb SMAD3 inh | IL-1B inflam inh | DT40 TDP1 CPT | TDP1 cell noCPT | HepG2 tox
COc1cc2c(cc1OC)CN(Cc1ccc(C)cc1)CC2 | . | 2% | -12 | -16% | -28% | -15%
CCN(CC)S(=O)(=O)c1ccc(N/N=C/c2cc(OC)ccc2O)nc1 | 7% | -14% | 58 | 5.8µM* | 6.5µM* | -22%
NC(=O)COC(=O)c1ccccc1OCC(=O)Nc1ccc(Br)cc1 | . | -19% | . | ? | ? | 1%
CCOc1ccc(NC(=O)c2nnn(-c3ccc(F)c(Cl)c3)c2C)cc1 | 11% | -3% | . | -26% | -26% | 7%
CCOC(=O)C1CCN(Cc2nc3ccccc3c(=O)n2-c2ccc(OCC)cc2)CC1 | 7% | 0% | -19 | ? | ? | 3%
CN(CCc1ccccc1)C(=O)c1ccc(NC(=O)Cc2ccc(NC(=O)C3CCCN(C(=O)C4CCC4)C3)cc2)cc1 (centres undefined) | . | ? | -4 | 13µM* | 13µM* | -1%
O=C(c1ccc(CS(=O)(=O)c2c(Cl)cccc2Cl)o1)N1CCN(c2ccccc2)CC1 | 7% | -25% | . | ? | 15µM* | -30%
O=C(CCN1CCCO1)NC1CCCc2c1cnn2-c1ccccc1F (centres undefined) | 5% | 4% | 3 | -4% | 5% | -11%
COc1ccc2cc(C(=O)C3CCCN(Cc4cnc(N5CCOCC5)s4)C3)ccc2c1 (centres undefined) | 2% | ? | ? | ? | 18µM* | -28%
O=C(c1ccc(F)cc1)N1CCc2c([nH]c3ccccc23)C1c1ccc(Cl)cc1 (centres undefined) | 5% | ? | . | ? | ? | -25%
CCc1ccccc1NC(=O)C(CC)Sc1nc2cc3c(cc2c(=O)n1Cc1ccco1)OCO3 (centres undefined) | 5% | 6% | 7 | 16µM* | ? | -6%
Cc1cc(C)nc(NN2C(=O)/C(=C/c3ccccc3)SC2=S)n1 | -8% | -3% | 3 | -26% | ? | -4%
Cc1ccc(C(=O)NCC(=O)OC(C(=O)Nc2cc(C(F)(F)F)ccc2Cl)c2ccccc2)cc1 (centres undefined) | -1% | . | . | . | . | .
C=C(C)CSc1nc2sc3c(c2c(=O)n1CCCC)CCCC3 | 1%[2.28 µM] | ? | . | -20% | -17% | 0%
S=C(NCc1cccnc1)Nc1ccc(Oc2ccccc2)cc1 | 0% | -7% | 0 | ? | ? | -19%
Cc1cccc(C)c1OCc1cc(C(=O)N2CCN(c3ccc(F)cc3)CC2)no1 | 1% | ? | -51* | ? | -24% | -12%
[O-][n+]1c2ccccc2cc2ccccc21 | -3% | 11µM* | -12 | ? | 9.2µM* | -5%

High-throughput results (PubChem)
